The values that follow come from PubChem BioAssay AID1259418 (Broad Institute, 2018).

The campaign covered roughly 3,400 compounds. About 840 (25%) were called active. Inconclusive results (about 11%) are left out.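 The calls were made as follows: active = fitted half-maximal concentration of signal decrease at or below twice the sample's top tested concentration; inconclusive = flat curve between -70 and -30 percent, or poor fit; inactive = flat within 30 percent, signal rise, or potency above limit.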 Only a sample is shown. Potency and affinity values are given separately.

The nature of this test: T. gondii growth inhibition with IFN-gamma, dose response, cell-based, ME49Luc, HeLa, luciferase, 72 h (AID 1259418). The conditions noted are these: T. gondii ME49Luc in IFN-y HeLa, active compounds read low, -100% = high-dose IFN-γ control wells; at 19.5 µM unless noted.
Take `COc1ccc(-c2nc(N3CCN(c4ccc(C)cc4C)CC3)c3ccccc3n2)cc1`: the max activity is -12.6% [at 0.16 µM] (inactive).

In the case of `COc1ccc(CC(=O)Nc2ccc(-c3nc(-c4cc(C)ccc4C)co3)cc2)cc1`, the max activity was 17.8% [at 0.16 µM] (inactive).

`CN1c2ccc(C3=CCCCC3)cc2[C@@H]2[C@@H](CCN2C(=O)C2CCOCC2)[C@H]1CO`: the max activity was 43.9% (inactive).

`COc1ccc(NC(=O)N2CC[C@@H]3[C@H]2c2cc(C4=CCCCC4)ccc2N(C)[C@H]3CO)cc1`: the max activity was 18.9% [at 0.3 µM] (inactive).

As for `Cc1ccc(-c2coc(-c3ccc(NC(=O)C(C)C)cc3)n2)cc1`, the max activity was 38.3% (inactive).

On to `COc1ccc(C)cc1NC(=O)Nc1ccc(-c2nc(-c3cc(C)ccc3C)co2)cc1`, for which the max activity was 9.85% [at 0.35 µM] (inactive).

For `Cc1cc(C)c2c(=O)n(Cc3nc(-c4cccc(Cl)c4)oc3C)c(=O)n(-c3ccccc3)c2n1`, the max activity was -9.3% [at 0.16 µM] (inactive).

`COc1ccccc1CNC(=O)CC1N=C2c3ccccc3N=C(SCc3ccccc3F)N2C1=O` (stereo not given): the max activity is 21.2% [at 1.35 µM] (inactive).

Turning to `O=C(Cc1cccc(F)c1)Nc1ccc2c(c1)CCC(=O)N2`, the max activity was -7.77% (inactive).

On to `O=C(C[C@@H]1CC[C@@H]2[C@H](COC[C@@H](O)CN2C(=O)Nc2cc(Cl)cc(Cl)c2)O1)N1CCOCC1`, for which the max activity was 20.4% (inactive).

For `COCCO[C@H]1CCN(Cc2c(C)noc2C)[C@H]1Cc1ccccc1`, the max activity is 11.4% (inactive).

Regarding `Cc1ccc(-c2coc(-c3ccc(NC(=O)Cc4cccs4)cc3)n2)c(C)c1`, the max activity was 116% (inactive).

With `COc1cc(OC)cc(C(=O)Nc2ccc(-c3nc(-c4ccccc4)co3)cc2)c1`, the max activity is -34% [at 1.35 µM] (inactive).

Regarding `N#Cc1cccc(-c2ccc3c(c2)[C@H]2[C@H](CCN2C(=O)c2ccccc2F)[C@@H](CO)N3)c1`, the max activity is 16.6% [at 10 µM] (inactive).

Turning to `COc1ccccc1-c1ccc2c(c1)[C@H]1[C@H](CCN1S(=O)(=O)c1ccc(C)cc1)[C@@H](CO)N2`, the max activity is 38.9% (inactive).

Take `Cc1ccc(S(=O)(=O)N2CC[C@@H]3[C@@H](CO)Nc4ccc(-c5cccc(C(=O)N(C)C)c5)cc4[C@@H]32)cc1`: the max activity is 30.1% [at 10 µM] (inactive).

`O=C(c1ccc2c(c1)OCO2)N1CC[C@@H]2[C@H]1c1cc(C#Cc3ccccc3)ccc1N[C@@H]2CO`: the max activity is 33.7% [at 10 µM] (inactive).

Take `COc1ccccc1-c1ccc2c(c1)[C@@H]1[C@@H](CCN1S(=O)(=O)c1ccc(C)cc1)[C@H](CO)N2`: the max activity was 39.6% [at 5 µM] (inactive).

Take `Cc1ccc(S(=O)(=O)N2CC[C@@H]3[C@H](CO)Nc4ccc(-c5cccc(C(=O)N(C)C)c5)cc4[C@@H]32)cc1`: the max activity is 26.4% [at 5 µM] (inactive).

On to `O=S(=O)(c1cccc(F)c1)N1CC[C@@H]2[C@H]1c1cc(C#Cc3ccccc3F)ccc1N[C@@H]2CO`, for which the max activity was 6.78% [at 0.3 µM] (inactive).
